From the supplement of paper PMC10849652
The full data set covers some 7,900 targets. This sample favours those with a hit. About 0.6% of all pairs of compound and target were hits.

Compound: C/C(=N\NC(=O)C1=CC(=CC=C1)S(=O)(=O)N2CCOCC2)/C3=C(C=CC(=C3)Cl)O
Assay: log2 fold change, soluble protein after heating vs DMSO (PISA); higher = thermal stabilisation; K562 cells, 10 uM, 30 min; active = over 0.2 and 3.5 SD of the protein, either way, in both replicates (recomputed)
Procedure, shortened: (§1)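 Values are thermal stability changes relative to control samples and are taken from duplicates. They are stated as log2 fold changes. Before quantification by TMTpro 16plex LC-MS/MS with equalised channel sums, K562 cells at 2×10^6 cells/mL were treated with 10 μM compound for 30 min, heated in aliquots for 3 min across 48°C-58°C, pooled, extracted in PBS with 0.5% NP-40 at 4°C, and centrifuged at 21,000xg for 90 min to give the soluble supernatant.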

Chain of UniProt Q9NZC3 (Q9NZC3 whole entry, looked up): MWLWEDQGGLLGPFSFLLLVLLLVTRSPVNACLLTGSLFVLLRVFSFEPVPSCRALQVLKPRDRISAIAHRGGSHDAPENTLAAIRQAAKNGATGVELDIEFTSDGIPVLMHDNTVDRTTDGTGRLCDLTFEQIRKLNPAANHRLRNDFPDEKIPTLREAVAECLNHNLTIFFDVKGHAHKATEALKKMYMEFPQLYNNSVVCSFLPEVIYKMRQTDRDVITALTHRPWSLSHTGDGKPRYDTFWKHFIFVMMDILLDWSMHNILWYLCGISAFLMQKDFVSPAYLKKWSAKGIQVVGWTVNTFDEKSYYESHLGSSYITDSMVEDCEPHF
Chain of UniProt Q10471 (Q10471 whole entry, looked up): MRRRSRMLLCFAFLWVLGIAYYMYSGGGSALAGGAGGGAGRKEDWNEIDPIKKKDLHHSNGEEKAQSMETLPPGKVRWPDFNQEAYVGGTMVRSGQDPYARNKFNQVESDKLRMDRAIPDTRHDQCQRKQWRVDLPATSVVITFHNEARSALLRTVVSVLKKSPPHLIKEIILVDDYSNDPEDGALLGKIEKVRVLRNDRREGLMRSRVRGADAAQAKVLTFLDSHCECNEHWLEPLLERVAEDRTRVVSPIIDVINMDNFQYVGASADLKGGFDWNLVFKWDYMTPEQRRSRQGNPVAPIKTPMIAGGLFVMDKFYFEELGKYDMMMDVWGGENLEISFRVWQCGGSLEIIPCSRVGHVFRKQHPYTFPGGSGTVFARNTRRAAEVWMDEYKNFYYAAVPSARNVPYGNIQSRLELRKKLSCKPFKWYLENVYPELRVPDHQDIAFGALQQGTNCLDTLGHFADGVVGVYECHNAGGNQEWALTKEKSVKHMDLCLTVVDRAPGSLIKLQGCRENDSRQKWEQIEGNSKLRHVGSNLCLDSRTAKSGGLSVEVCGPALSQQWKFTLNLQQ
Chain of UniProt O95363 (O95363 whole entry, looked up): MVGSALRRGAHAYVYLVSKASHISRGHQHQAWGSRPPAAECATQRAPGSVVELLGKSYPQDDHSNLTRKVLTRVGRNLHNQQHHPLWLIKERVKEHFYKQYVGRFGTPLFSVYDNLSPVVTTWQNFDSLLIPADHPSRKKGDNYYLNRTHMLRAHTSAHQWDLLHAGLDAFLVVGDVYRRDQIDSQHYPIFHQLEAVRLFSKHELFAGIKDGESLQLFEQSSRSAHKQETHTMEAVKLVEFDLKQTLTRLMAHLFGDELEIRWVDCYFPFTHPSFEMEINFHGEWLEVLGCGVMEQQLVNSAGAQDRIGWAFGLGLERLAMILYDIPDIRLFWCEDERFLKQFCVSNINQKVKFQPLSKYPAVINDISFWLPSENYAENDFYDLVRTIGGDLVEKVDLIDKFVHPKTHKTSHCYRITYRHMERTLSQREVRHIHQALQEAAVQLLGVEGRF
Chain of UniProt Q9UJ14 (Q9UJ14 whole entry, looked up): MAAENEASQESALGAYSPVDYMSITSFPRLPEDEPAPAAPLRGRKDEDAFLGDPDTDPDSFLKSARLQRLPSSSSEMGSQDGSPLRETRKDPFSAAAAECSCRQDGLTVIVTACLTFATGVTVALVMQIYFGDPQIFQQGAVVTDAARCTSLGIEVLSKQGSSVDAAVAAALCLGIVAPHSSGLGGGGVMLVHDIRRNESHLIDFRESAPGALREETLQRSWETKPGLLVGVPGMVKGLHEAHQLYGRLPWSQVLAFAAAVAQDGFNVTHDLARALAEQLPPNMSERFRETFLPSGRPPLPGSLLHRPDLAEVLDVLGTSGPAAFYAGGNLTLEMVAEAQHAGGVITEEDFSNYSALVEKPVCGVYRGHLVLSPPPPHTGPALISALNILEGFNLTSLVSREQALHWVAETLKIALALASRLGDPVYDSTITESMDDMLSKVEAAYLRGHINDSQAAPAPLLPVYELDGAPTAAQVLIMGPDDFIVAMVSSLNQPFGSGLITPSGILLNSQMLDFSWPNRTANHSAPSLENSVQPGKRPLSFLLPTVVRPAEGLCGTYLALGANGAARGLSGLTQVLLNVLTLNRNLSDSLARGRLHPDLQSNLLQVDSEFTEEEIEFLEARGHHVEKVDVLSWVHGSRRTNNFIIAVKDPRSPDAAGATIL
Chain of UniProt Q8IWJ2 (Q8IWJ2 whole entry, looked up): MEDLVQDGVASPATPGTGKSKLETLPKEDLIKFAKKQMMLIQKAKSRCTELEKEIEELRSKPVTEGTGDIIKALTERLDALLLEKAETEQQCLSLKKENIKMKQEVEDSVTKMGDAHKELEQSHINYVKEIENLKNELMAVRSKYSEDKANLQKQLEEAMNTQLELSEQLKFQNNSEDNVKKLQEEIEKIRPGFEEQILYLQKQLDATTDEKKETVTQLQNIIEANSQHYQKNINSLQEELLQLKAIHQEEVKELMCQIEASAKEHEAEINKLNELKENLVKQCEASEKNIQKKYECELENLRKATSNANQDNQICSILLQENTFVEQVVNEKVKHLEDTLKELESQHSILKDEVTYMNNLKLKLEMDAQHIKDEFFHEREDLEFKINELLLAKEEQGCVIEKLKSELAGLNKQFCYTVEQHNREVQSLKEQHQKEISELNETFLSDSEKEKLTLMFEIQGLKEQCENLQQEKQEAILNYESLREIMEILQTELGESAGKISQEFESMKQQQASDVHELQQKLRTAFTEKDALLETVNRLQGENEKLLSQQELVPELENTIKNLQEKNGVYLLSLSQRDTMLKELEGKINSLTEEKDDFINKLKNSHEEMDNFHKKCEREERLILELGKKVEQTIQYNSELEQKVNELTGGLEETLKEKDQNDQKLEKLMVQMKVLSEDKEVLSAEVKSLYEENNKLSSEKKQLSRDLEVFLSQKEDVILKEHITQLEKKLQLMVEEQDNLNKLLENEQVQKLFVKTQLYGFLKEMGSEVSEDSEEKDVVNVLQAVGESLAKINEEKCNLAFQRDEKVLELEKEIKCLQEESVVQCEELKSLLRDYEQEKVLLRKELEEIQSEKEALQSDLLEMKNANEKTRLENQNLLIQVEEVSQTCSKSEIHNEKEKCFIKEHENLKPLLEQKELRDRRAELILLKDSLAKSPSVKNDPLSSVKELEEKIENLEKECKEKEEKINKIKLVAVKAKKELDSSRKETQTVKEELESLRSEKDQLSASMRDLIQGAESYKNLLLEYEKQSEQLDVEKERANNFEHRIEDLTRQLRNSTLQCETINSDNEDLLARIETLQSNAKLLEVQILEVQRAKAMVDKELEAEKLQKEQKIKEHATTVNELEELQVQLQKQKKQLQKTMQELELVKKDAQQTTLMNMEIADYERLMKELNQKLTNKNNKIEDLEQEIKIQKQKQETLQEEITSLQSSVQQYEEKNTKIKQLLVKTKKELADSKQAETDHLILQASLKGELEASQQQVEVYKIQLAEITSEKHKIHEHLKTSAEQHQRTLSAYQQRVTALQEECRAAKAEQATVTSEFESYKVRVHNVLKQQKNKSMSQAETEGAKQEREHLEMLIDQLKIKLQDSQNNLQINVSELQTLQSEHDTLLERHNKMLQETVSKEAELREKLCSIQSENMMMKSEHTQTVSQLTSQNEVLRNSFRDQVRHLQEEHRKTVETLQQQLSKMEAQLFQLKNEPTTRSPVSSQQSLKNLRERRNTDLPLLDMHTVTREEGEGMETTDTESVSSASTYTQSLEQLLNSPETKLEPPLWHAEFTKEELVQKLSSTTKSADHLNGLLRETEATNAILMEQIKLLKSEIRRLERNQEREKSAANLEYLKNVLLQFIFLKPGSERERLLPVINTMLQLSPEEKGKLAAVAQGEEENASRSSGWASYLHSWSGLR
Chain of UniProt Q10472 (Q10472 whole entry, looked up): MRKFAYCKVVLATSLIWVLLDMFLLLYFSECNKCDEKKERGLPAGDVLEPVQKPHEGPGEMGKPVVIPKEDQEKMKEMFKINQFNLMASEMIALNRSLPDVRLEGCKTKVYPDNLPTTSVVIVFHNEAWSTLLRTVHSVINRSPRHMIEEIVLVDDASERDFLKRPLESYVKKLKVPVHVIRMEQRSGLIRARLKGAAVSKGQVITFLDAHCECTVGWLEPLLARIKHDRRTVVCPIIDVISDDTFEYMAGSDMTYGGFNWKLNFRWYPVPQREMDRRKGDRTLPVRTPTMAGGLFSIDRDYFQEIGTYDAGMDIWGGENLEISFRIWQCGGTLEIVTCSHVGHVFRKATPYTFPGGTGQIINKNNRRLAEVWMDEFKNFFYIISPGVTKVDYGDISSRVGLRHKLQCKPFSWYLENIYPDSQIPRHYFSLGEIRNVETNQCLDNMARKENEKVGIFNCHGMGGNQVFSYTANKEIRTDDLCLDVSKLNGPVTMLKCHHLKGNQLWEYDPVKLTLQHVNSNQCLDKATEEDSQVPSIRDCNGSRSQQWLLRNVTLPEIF
Chain of UniProt O00165 (O00165 whole entry, looked up): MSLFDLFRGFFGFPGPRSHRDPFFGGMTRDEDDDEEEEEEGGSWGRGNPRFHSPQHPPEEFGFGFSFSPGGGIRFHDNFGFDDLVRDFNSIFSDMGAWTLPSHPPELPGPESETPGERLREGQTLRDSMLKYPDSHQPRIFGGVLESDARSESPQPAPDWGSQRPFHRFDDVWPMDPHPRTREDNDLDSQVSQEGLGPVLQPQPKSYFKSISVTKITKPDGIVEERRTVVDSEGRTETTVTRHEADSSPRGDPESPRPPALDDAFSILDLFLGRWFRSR
Chain of UniProt P50213 (P50213 whole entry, looked up): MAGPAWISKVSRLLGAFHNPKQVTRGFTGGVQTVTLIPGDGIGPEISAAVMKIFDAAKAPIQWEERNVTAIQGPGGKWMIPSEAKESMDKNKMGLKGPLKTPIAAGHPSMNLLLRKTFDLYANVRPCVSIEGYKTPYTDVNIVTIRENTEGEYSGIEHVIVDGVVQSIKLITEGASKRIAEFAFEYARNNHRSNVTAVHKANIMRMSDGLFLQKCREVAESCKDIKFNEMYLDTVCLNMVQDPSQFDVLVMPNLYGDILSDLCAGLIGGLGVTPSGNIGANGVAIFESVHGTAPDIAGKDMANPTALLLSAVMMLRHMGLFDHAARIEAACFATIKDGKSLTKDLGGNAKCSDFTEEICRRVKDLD
Chain of UniProt Q96HJ9 (Q96HJ9 whole entry, looked up): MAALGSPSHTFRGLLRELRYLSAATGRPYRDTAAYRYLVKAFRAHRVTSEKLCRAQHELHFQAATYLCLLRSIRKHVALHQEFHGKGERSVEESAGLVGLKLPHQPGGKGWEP

log2 fold change, inactive:
GYG1 (UniProt P46976) 0.016
ICMT (UniProt O60725) -0.081
FANCD2 isoform 1 (UniProt Q9BXW9) 0.075
GMEB1 (UniProt Q9Y692) 0.071
GALNT2 (UniProt Q10471) 0.043
GCC2 (UniProt Q8IWJ2) 0
HAX1 (UniProt O00165) -0.006
GGT7 (UniProt Q9UJ14) -0.006
HDAC7 isoform 5 (UniProt Q8WUI4) 0.057
HSPA8 (UniProt E9PK54) 0
HIST2H3A (UniProt Q71DI3) -0.114
FLNA (UniProt P21333) 0.072
H2AFX (UniProt P16104) -0.243
GTF2A1 (UniProt P52655) -0.052
GATA1 (UniProt P15976) 0.024
GALNT1 (UniProt Q10472) -0.014
FMC1 (UniProt Q96HJ9) 0.072
GDE1 (UniProt Q9NZC3) 0.065
IDH3A (UniProt P50213) 0.034
FARS2 (UniProt O95363) 0.081
FYB1 isoform 3 (UniProt O15117) 0.032

Compound: C1=CC(=C(C=C1Cl)C2=NC3=NC=CN=C3C(=N2)NC4=CC=NC=C4)F
Assay: as above
Procedure, shortened: as §1

log2 fold change, inactive:
FKBP3 (UniProt Q00688) 0.061
GPX4 (UniProt P36969) -0.012
HEXA (UniProt P06865) 0.013
HECTD1 (UniProt Q9ULT8) -0.031
GLUD2 (UniProt P49448) 0.028
GBF1 (UniProt Q92538) -0.049
HIKESHI (UniProt Q53FT3) 0.017
HBZ (UniProt P02008) 0.252
HIP1 (UniProt O00291) 0.046
HADHB (UniProt P55084) 0.035
GTPBP6 (UniProt O43824) -0.137
GOLPH3 (UniProt Q9H4A6) 0.104
GSTO1 (UniProt P78417) 0.065
GYG1 (UniProt P46976) -0.23
ICMT (UniProt O60725) 0.015
FANCD2 isoform 1 (UniProt Q9BXW9) -0.003
GMEB1 (UniProt Q9Y692) 0.012
GALNT2 (UniProt Q10471) 0.021
GCC2 (UniProt Q8IWJ2) -0.155
HAX1 (UniProt O00165) -0.024
GGT7 (UniProt Q9UJ14) 0.084
HDAC7 isoform 5 (UniProt Q8WUI4) -0.08
HSPA8 (UniProt E9PK54) -0.346
HIST2H3A (UniProt Q71DI3) -0.305
FLNA (UniProt P21333) -0.002
H2AFX (UniProt P16104) -0.54
GTF2A1 (UniProt P52655) 0.001
GATA1 (UniProt P15976) -0.021
GALNT1 (UniProt Q10472) -0.069
FMC1 (UniProt Q96HJ9) 0.083
GDE1 (UniProt Q9NZC3) 0.055
IDH3A (UniProt P50213) 0.1
FARS2 (UniProt O95363) -0.046
FYB1 isoform 3 (UniProt O15117) -0.02
